{"source": "ChEMBL document CHEMBL3988442", "about": "“University of Dundee, Small-Polar-MMV Screening Library” (2021)", "tested_on": "Trypanosoma brucei", "assay": "Trypanosoma brucei 72 hour study", "assay_type": "functional, organism-based", "set-up": "scale not given: in the data most compounds retested in dose-response had high values", "note": "The campaign covered roughly 66,000 compounds. About 960 (1.5%) showed an effect of 50% or more. This is one part of a sample in which strong results are shown more often than they occur."}
{"smiles": "CC[C@H](C)[C@H](N)C(=O)N1CC(=O)c2sc(NC3CCCCC3)nc2C1", "values": [{"measurement": "Percent Effect", "setting": "30.3 µM, […]", "value": 89.66, "unit": "%"}]}
{"smiles": "CCOCCCNCc1cc2c(C)cc(C)cc2n2c(=O)n(C)nc12", "values": [{"measurement": "Percent Effect", "setting": "30.3 µM, […]", "value": 2.995, "unit": "%"}]}
{"smiles": "O=C(O)C1CCCN1c1nc(-c2ccc(Cl)cc2)cc(C(F)(F)F)n1", "note": "(centres undefined)", "values": [{"measurement": "Percent Effect", "setting": "30 µM, 30.03 µM", "value": -38.97, "unit": "%"}]}
{"smiles": "Cc1cnn(CCNCc2nc(Cc3ccccc3)no2)c1", "values": [{"measurement": "Percent Effect", "setting": "30 µM, 30.03 µM", "value": -8.184, "unit": "%"}]}
{"smiles": "CCc1nc(NCC(=O)N2CCOCC2)c2c(n1)c(C)nn2CC", "values": [{"measurement": "Percent Effect", "setting": "30 µM, 30.03 µM", "value": 60.24, "unit": "%"}]}
{"smiles": "N[C@H]1CC[C@@H](n2cc(C(=O)N[C@H]3CCCc4ccccc43)nn2)CC1", "values": [{"measurement": "Percent Effect", "setting": "30 µM, 30.03 µM", "value": -48.79, "unit": "%"}]}
{"smiles": "CC(=O)Nc1cc(C2CC2)nn1-c1nc(C)c(C)c(=O)[nH]1", "values": [{"measurement": "Percent Effect", "setting": "30 µM, 30.03 µM", "value": -12.81, "unit": "%"}]}
{"smiles": "NC(=O)NCC1CCCCN1C(=O)c1cccc(Cl)c1", "note": "(centres undefined)", "values": [{"measurement": "Percent Effect", "setting": "30.3 µM, […]", "value": -13.75, "unit": "%"}]}
{"smiles": "Fc1ccccc1C1NCCc2cc3c(cc21)OCCO3", "note": "(centres undefined)", "values": [{"measurement": "Percent Effect", "setting": "30.3 µM, […]", "value": 18.61, "unit": "%"}]}
{"smiles": "COCCN1CC[C@@H]2CN(Cc3nccn3C)C[C@@H]2C1.O=C(O)C(F)(F)F.O=C(O)C(F)(F)F", "values": [{"measurement": "Percent Effect", "setting": "30 µM, 30.03 µM", "value": 27.97, "unit": "%"}]}
{"smiles": "Cn1cc(CN2C[C@@H]3COC[C@H](C(=O)Nc4cccnc4)[C@@H]3C2)cn1.O=C(O)C(F)(F)F.O=C(O)C(F)(F)F", "values": [{"measurement": "Percent Effect", "setting": "30 µM, 30.03 µM", "value": -8.066, "unit": "%"}]}
{"smiles": "O=C(NCCC1COc2ccccc2O1)c1ccc(-c2cc[nH]n2)nc1", "note": "(centres undefined)", "values": [{"measurement": "Percent Effect", "setting": "30 µM, 30.03 µM", "value": 51.23, "unit": "%"}]}
{"smiles": "Cc1cnn(CCC(=O)N2CCN(C(=O)C3CC3)[C@@H]3CS(=O)(=O)C[C@@H]32)c1", "values": [{"measurement": "Percent Effect", "setting": "30 µM, 30.03 µM", "value": 64.13, "unit": "%"}]}
{"smiles": "CC(=O)N1CCC(N2CCC(c3nc(C)cc(C)n3)C2)CC1.O=CO", "note": "(centres undefined)", "values": [{"measurement": "Percent Effect", "setting": "30.3 µM, […]", "value": -13.11, "unit": "%"}]}
{"smiles": "O=C1CC(N(C(=O)c2csc(-c3ccccc3)n2)C2CC2)C(=O)N1", "note": "(centres undefined)", "values": [{"measurement": "Percent Effect", "setting": "30 µM, 30.03 µM", "value": 9.836, "unit": "%"}]}
{"smiles": "CCOCc1cnc2n1CCN(C(=O)c1ccoc1C)C2C", "note": "(centres undefined)", "values": [{"measurement": "Percent Effect", "setting": "30.3 µM, […]", "value": -34.9, "unit": "%"}]}
{"smiles": "Cc1occc1C(=O)N1CCn2c(COCC3CC3)cnc2C1C", "note": "(centres undefined)", "values": [{"measurement": "Percent Effect", "setting": "30 µM, 30.03 µM", "value": 51.37, "unit": "%"}]}
{"smiles": "Cc1ccoc1C(=O)N1C[C@H]2CCC[C@@]2(COCc2ccncc2)C1.O=C(O)C(F)(F)F", "values": [{"measurement": "Percent Effect", "setting": "30 µM, 30.03 µM", "value": 58.51, "unit": "%"}]}
{"smiles": "CCCNC(=O)C1CCN(CC(O)c2ccc(C(F)(F)F)cc2)CC1", "note": "(centres undefined)", "values": [{"measurement": "Percent Effect", "setting": "30.3 µM, […]", "value": 11.33, "unit": "%"}]}
{"smiles": "CCN(Cc1ccncc1)c1cc(C2CCNCC2)nc(C)n1", "values": [{"measurement": "Percent Effect", "setting": "30 µM, 30.03 µM", "value": -25.3, "unit": "%"}]}
{"smiles": "COc1cccc(CNC2CCc3ccc(C)cc32)n1", "note": "(centres undefined)", "values": [{"measurement": "Percent Effect", "setting": "30 µM, 30.03 µM", "value": 102.5, "unit": "%"}]}
{"smiles": "O=C(Cn1c(=O)oc2ccccc21)NCC1(O)CCc2ccccc2C1", "note": "(centres undefined)", "values": [{"measurement": "Percent Effect", "setting": "30 µM, 30.03 µM", "value": -11.94, "unit": "%"}]}
{"smiles": "Cc1oc(-c2cc(F)cc(F)c2)nc1CN1C[C@@H](C)NC[C@@H]1C", "values": [{"measurement": "Percent Effect", "setting": "30.3 µM, […]", "value": 16.81, "unit": "%"}]}
{"smiles": "Cc1noc(C)c1C(=O)N1CC[C@]2(C[C@@H](OCc3cccnc3)CO2)C1.O=C(O)C(F)(F)F", "values": [{"measurement": "Percent Effect", "setting": "30.3 µM, […]", "value": -230.9, "unit": "%"}]}
{"smiles": "COc1ccccc1OCCNS(=O)(=O)N1CCOCC1", "values": [{"measurement": "Percent Effect", "setting": "30 µM, 30.03 µM", "value": -16.37, "unit": "%"}]}
{"smiles": "O=C(NCCSCc1cccs1)C1CCCN(C(=O)N2CCCC2)C1", "note": "(centres undefined)", "values": [{"measurement": "Percent Effect", "setting": "30 µM, 30.03 µM", "value": -13.33, "unit": "%"}]}
{"smiles": "O=C(NCCSCc1ccc(Br)s1)C1CCCN(C(=O)c2cccs2)C1", "note": "(centres undefined)", "values": [{"measurement": "Percent Effect", "setting": "30 µM, 30.03 µM", "value": 59.17, "unit": "%"}]}
{"smiles": "O=C(NCCSCc1ccc(Br)s1)C1CCCN(c2cnccn2)C1", "note": "(centres undefined)", "values": [{"measurement": "Percent Effect", "setting": "30 µM, 30.03 µM", "value": -0.7253, "unit": "%"}]}
{"smiles": "COc1ccc(OCC(=O)NS(=O)(=O)c2ccc(Br)s2)cc1", "values": [{"measurement": "Percent Effect", "setting": "10 µM", "value": -20.86, "unit": "%"}]}
{"smiles": "Cc1ccc2c(n1)N(Cc1ccncc1)CCN(S(C)(=O)=O)C2.O=C(O)C(F)(F)F.O=C(O)C(F)(F)F", "values": [{"measurement": "Percent Effect", "setting": "30 µM, 30.03 µM", "value": -12.2, "unit": "%"}]}
{"smiles": "COCCn1cc2c(n1)C(CNCc1ccsc1)OCC2.O=C(O)C(F)(F)F", "note": "(centres undefined)", "values": [{"measurement": "Percent Effect", "setting": "30.3 µM, […]", "value": -36.05, "unit": "%"}]}
{"smiles": "Cc1cc(-c2cnc(NCc3cccnc3)nc2C(C)(C)C)on1", "values": [{"measurement": "Percent Effect", "setting": "30 µM, 30.03 µM", "value": 25.28, "unit": "%"}]}
{"smiles": "CC(C)(C)c1ccc(C(=O)C2CCCN(C(=O)CNS(C)(=O)=O)C2)cc1", "note": "(centres undefined)", "values": [{"measurement": "Percent Effect", "setting": "30.3 µM, […]", "value": -41.24, "unit": "%"}]}
{"smiles": "Cc1ccoc1-c1nnc(CNC2CCCN(c3cccnn3)C2)o1", "note": "(centres undefined)", "values": [{"measurement": "Percent Effect", "setting": "30.3 µM, […]", "value": 3.988, "unit": "%"}]}
{"smiles": "Cc1ccsc1CN(Cc1cccnc1)C1CC(C)(C)NC(C)(C)C1.O=C(O)CC(O)(CC(=O)O)C(=O)O", "values": [{"measurement": "Percent Effect", "setting": "30.3 µM, […]", "value": 61.32, "unit": "%"}]}
{"smiles": "Cl.Cl.c1cnc(NCc2cncc3c2CCN(Cc2cccs2)C3)nc1", "values": [{"measurement": "Percent Effect", "setting": "30 µM, 30.03 µM", "value": -8.466, "unit": "%"}]}
{"smiles": "CC1=N[C@@]2(CC[C@@H]3CN(Cc4ccccc4C)C[C@@H]32)C(=O)N1CC1CC1.O=C(O)C(F)(F)F", "values": [{"measurement": "Percent Effect", "setting": "30.3 µM, […]", "value": -63.56, "unit": "%"}]}
{"smiles": "CN(CCN1CCOCC1)C(=O)CCc1cccc(Cl)c1", "values": [{"measurement": "Percent Effect", "setting": "30 µM, 30.03 µM", "value": 2.26, "unit": "%"}]}
{"smiles": "Cc1cnc(CN(Cc2ccc(C#N)cc2F)C2CCN(C)C2)o1", "note": "(centres undefined)", "values": [{"measurement": "Percent Effect", "setting": "30 µM, 30.03 µM", "value": -34.7, "unit": "%"}]}
{"smiles": "CCC1CCCCN1CCNC(=O)N1CCN(Cc2ccon2)CC1", "note": "(centres undefined)", "values": [{"measurement": "Percent Effect", "setting": "30 µM, 30.03 µM", "value": 20.59, "unit": "%"}]}
{"smiles": "Cc1nc(CN2C(=O)C[C@@H]3[C@@H]2CCN3S(C)(=O)=O)cs1", "values": [{"measurement": "Percent Effect", "setting": "30 µM, 30.03 µM", "value": -13.69, "unit": "%"}]}
{"smiles": "CNC(=O)CN1CC[C@H]2CN(C(=O)c3ccccc3C)C[C@H]2C1.O=C(O)C(F)(F)F", "values": [{"measurement": "Percent Effect", "setting": "30.3 µM, […]", "value": -31.13, "unit": "%"}]}
{"smiles": "CO[C@H]1CN(C(=O)OC(C)(C)C)CC1NCc1cccn1C", "note": "(some centres undefined)", "values": [{"measurement": "Percent Effect", "setting": "30 µM, 30.03 µM", "value": -31.18, "unit": "%"}]}
{"smiles": "COC1COC2(CCN(C(=O)c3ccccc3F)CC2)C1", "note": "(centres undefined)", "values": [{"measurement": "Percent Effect", "setting": "30.3 µM, […]", "value": -57.28, "unit": "%"}]}
{"smiles": "O=C(NCC1CCOCC1)[C@H]1C[C@@H]2CCN(c3nncs3)C[C@@H]2O1.O=C(O)C(F)(F)F", "values": [{"measurement": "Percent Effect", "setting": "30.3 µM, […]", "value": -23.29, "unit": "%"}]}
{"smiles": "CCNC(=O)CCc1c(C)nc2cc(O)nn2c1C", "values": [{"measurement": "Percent Effect", "setting": "30 µM, 30.03 µM", "value": 30.72, "unit": "%"}]}
{"smiles": "CN(C)CC1(O)CCN(S(=O)(=O)c2cccc(F)c2)C1", "note": "(centres undefined)", "values": [{"measurement": "Percent Effect", "setting": "30.3 µM, […]", "value": -12.71, "unit": "%"}]}
{"smiles": "Cc1cc(F)ccc1S(=O)(=O)NCC(O)c1cccn1C", "note": "(centres undefined)", "values": [{"measurement": "Percent Effect", "setting": "30.3 µM, […]", "value": 2.147, "unit": "%"}]}
{"smiles": "CSCC[C@@H](CO)Nc1ccc(-c2nc(-c3ccccc3C)no2)cn1", "values": [{"measurement": "Percent Effect", "setting": "30.3 µM, […]", "value": 99.8, "unit": "%"}]}
